# Laboratory results published in PubChem BioAssay AID602399 (Sanford-Burnham Center for Chemical Genomics, 2012).
# The whole screen tested about 360,000 compounds, of which about 2,800 (0.78%) were called active. The sample holds actives, similar compounds and a random draw of the others, so the mix is not that of the screen. Unmarked numbers belong to inactive results. No stated cut-off is given here; in the data, active means inhibition above about 26%; inactive means the rest.
# System: Nicotinate-nucleotide adenylyltransferase NadD (Staphylococcus aureus N315)
# Test: inhibitors of S. aureus NadD, primary screen, biochemical, colorimetric, uHTS (AID 602399)
# Settings: purified NadD enzyme, colorimetric absorbance read-out; at 20 µM; active compounds read high
row,SMILES,inhibition
1,Cc1cccc(-c2oc3ccc(-c4ccc5c(c4)OCO5)cc3c2C#Cc2cncn2C)c1,26.9%
2,CC(C)c1ccc2c(c1)c(SC(C)(C)C)c(CC(C)(C)C(=O)O)n2Cc1ccc(Cl)cc1,31.8% (active)
3,Cc1ccc(Cl)cc1N1CCN(C(=O)c2cccc3c(=O)c(C)c(-c4ccccc4)oc23)CC1,4.56%
4,CS(=O)(=O)N(CC(=O)N1CCCCCC1)c1cccc(Cl)c1Cl,-9.97%
5,O=C(CSc1nnc(COc2ccc(Cl)cc2)n1Cc1ccco1)N1CCNC1=O,4.26%
6,NC(CSC(c1ccccc1)(c1ccccc1)c1ccc(-c2ccccc2)cc1)C(=O)O (stereo unspecified),43.5% (active)
7,CCN(CC)C(=O)c1sc2nc(-c3ccccc3)ccc2c1N,29.7% (active)
8,CC(C)CC1C(=O)N(Cc2cn(Cc3ccco3)nn2)CCS(=O)(=O)N1Cc1ccc(-c2ccc(Cl)c(Cl)c2)cc1 (stereo unspecified),35% (active)
9,Cc1ccc(C(=O)Nc2c(C#N)c(C)c(C)n2Cc2ccccc2)cc1,-7.87%
10,CCOC(=O)c1ccn(S(=O)(=O)c2ccc(C)cc2)c1-c1ccccc1,-0.973%
11,CC(CCN1CCN=C1N(C)C)c1ccccc1 (stereo unspecified),-0.906%
12,C=CCN1C(=O)C(Cc2ccc(OCC)cc2)SC1=Nc1ccc(C(=O)O)cc1 (stereo unspecified),-1.51%
13,CCCCn1c(N)c(N(CCOC)C(=O)c2oc3ccc(OC)cc3c2C)c(=O)[nH]c1=O,-3.15%
14,CCOc1ccc2nc(N3CCCN(C(=O)Nc4ccccc4C)CC3)c(C#N)cc2c1,36.8% (active)
15,Cc1cc(Br)cn2c(Cc3ccsc3)c(-c3ccc(C#N)cc3)nc12,-0.162%
16,COc1cccc2sc(NNC(=O)c3nc4ccccc4s3)nc12,36.6% (active)
17,O=C1C2N=NN(CC(=O)N3N=C(c4cccc5ccccc45)CC3c3ccccc3)C2C(=O)N1c1ccccc1 (stereo unspecified),48.5% (active)
18,C=CCOc1cccc(C2C(C(=O)c3ccc(C)o3)=C(O)C(=O)N2c2nnc(C)s2)c1 (stereo unspecified),12.2%
19,COc1ccc([N+](=O)[O-])cc1NC(=O)c1ccc(N(Cc2ccccc2C)S(C)(=O)=O)cc1,11%
20,Cc1ccc(-c2cc(C(=O)N/N=C/C=C/c3ccco3)c3ccccc3n2)cc1C,53% (active)
21,O=C(COC(=O)c1ccccc1)Nc1ccccc1Sc1ccccc1,-7.21%
22,Cc1cc(C(=O)N/N=C/c2ccc(O)c([N+](=O)[O-])c2)c(C)n1-c1ccc(F)cc1,33.3% (active)

row,SMILES,inhibition
1,CCCCn1ccnc1C(=O)c1cccc(S(=O)(=O)N2c3ccccc3CC2C)c1 (stereo unspecified),9.25%
2,O=C(NCc1cccnc1)c1cnc2ccccc2n1,1.99%
3,CC(=O)Nc1cccc(C(=O)OCC(=O)c2ccc3c(c2)OCO3)c1,-7.21%
4,COc1ccccc1C(=O)NCC(=O)OCC(=O)Nc1nnc(-c2ccccc2)o1,10.3%
5,CCOc1ccc(NS(=O)(=O)c2ccc(C(=O)NCC3CCCO3)cc2)cc1 (stereo unspecified),-1.46%
6,Cc1ccc(C(=O)Oc2coc(CSc3nnc(NC(=O)c4cccs4)s3)cc2=O)cc1C,58.4% (active)
7,COc1ccc(CC(=O)Nc2sc(Cc3ccccc3)c(C)c2C(N)=O)cc1,-6.77%
8,COc1ccc(C(=O)N2CCCC(C(=O)c3ccccc3OC)C2)cc1OC (stereo unspecified),-7.22%
9,Cc1ccc(N2C(=O)S/C(=C/c3cn(C)c4ccccc34)C2=O)cc1,2.76%
10,O=C(COC(=O)c1cccnc1Cl)Nc1ccc(S(=O)(=O)N2CCOCC2)cc1,-4.21%
11,Cc1ccc(N2C(=O)C3N=NN(CC(=O)N4N=C(c5cccc6ccccc56)CC4c4ccccc4)C3C2=O)cc1 (stereo unspecified),45.4% (active)
12,COc1ccc(C(=O)c2c(C)c(CCC#N)n3ccccc23)c(OC)c1,-8.39%
13,COCCNC(=O)C(OC(=O)c1cccs1)c1ccc(F)cc1 (stereo unspecified),2.74%
14,COc1cccc(CNCCc2c[nH]c3ccccc23)c1OCc1ccccc1F,-4.86%
15,CCOC(=O)N1CCC(Nc2c(NCCN3CCN(c4cccc(Cl)c4)CC3)c(=O)c2=O)CC1,-3.05%
16,CCOC(=O)C1=C(C)Nc2sc(C(=O)c3ccc(Br)cc3)c(N)c2C1c1ccc(C(=O)OC)cc1 (stereo unspecified),33.6% (active)
17,COCCN(C(=O)C(C)N1C(=O)c2ccccc2C1=O)c1c(N)n(CC(C)C)c(=O)[nH]c1=O (stereo unspecified),0.415%
18,COC(=O)CCCC1=CC2=C(c3ccccc3)C(=O)C(C)(OC(=O)C3CCCC3)C(=O)C2=CN1c1ccc(OC)cc1 (stereo unspecified),6.8%
19,CCN(CC)S(=O)(=O)c1cccc(-c2n[nH]c(=S)n2/N=C/c2ccc(C(=O)OC)cc2)c1,24.3%
20,C=CCCC(=O)Nc1nc(C)c(-c2csc(Nc3ccc(Cl)cc3)n2)s1,12.2%
21,CCOC(=O)C1=C(C)c2ccccc2OC1C(=O)OCC (stereo unspecified),-1.62%
22,O=C(O)CCCCCCCCc1cn(CN2C(=O)c3ccccc3C2=O)nn1,1.47%

row,SMILES,inhibition
1,O=C(NC(Cc1c[nH]c2ccccc12)C(=O)N/N=C/c1ccc(Br)cc1)c1cccs1 (stereo unspecified),32% (active)
2,CCCOc1ccc(C2C(C(=O)c3ccc(C)o3)=C(O)C(=O)N2CCCn2ccnc2)cc1 (stereo unspecified),17.5%
3,COc1ccc(C(C#N)(CC(=O)O)c2cnccn2)cc1OC (stereo unspecified),-3.22%
4,CN(CC(=O)N1CCN(c2ccccc2)CC1)S(=O)(=O)c1cccs1,-2.17%
5,CC(=O)N/C(=N/c1nc(C)cc(C)n1)Nc1ccc(F)cc1F,-3.78%
6,COc1ccc2oc(=O)cc(CN3CCOCC3)c2c1,0.645%
7,Cc1c(OC(C)C(=O)NCC2CCC(C(=O)O)CC2)ccc2c1oc(=O)c1ccccc12 (stereo unspecified),4.05%
8,CC(Sc1nncn1C)C(=O)NCCC1=CCCCC1 (stereo unspecified),-5.51%
9,CCOC(=O)c1c(NC(=O)NC(C)(C)C)sc2c1CCN(C)C2,0.728%
10,O=C(COC(=O)c1ccc(Oc2ccccc2)cc1)Nc1nnc(-c2ccccc2)o1,47.6% (active)
11,Cc1cccc(N=C2NC(=O)/C(=C/c3cn(C)c4ccccc34)S2)c1,37% (active)
12,CCc1[nH]nc(C(=O)N2CCCC(CO)(Cc3ccc(F)cc3F)C2)c1C (stereo unspecified),1.03%
13,Cc1cccc(NC(=O)c2sc3nc4c(c(-c5ccco5)c3c2N)CCC4)c1,44.6% (active)
14,Cc1cc(C(=O)NNS(=O)(=O)c2ccccc2C(F)(F)F)nn1C(C)(C)C,-0.0808%
15,CCCCc1ccc(S(=O)(=O)NC(=O)C2(C)CCN2C(=O)c2c(C)noc2C)cc1 (stereo unspecified),-0.915%
16,NS(=O)(=O)c1ccc(NC(=O)COC(=O)c2c3c(nc4ccccc24)/C(=C\c2ccc4c(c2)OCO4)CCC3)cc1,54.7% (active)
17,CC1(C)OC(=O)C2=C(C[C@@H](C3CC3)O[C@H]2c2ccc(Cl)cc2)O1,-7.37%
18,O=C(CNC(=O)c1ccc2ccccc2c1)Nc1ncccc1O,6.33%
19,Cc1cccc(CCNS(=O)(=O)c2ccc3c(c2)NC(=O)CO3)c1,-0.563%
20,CCc1ccc(C(=O)OCC(=O)NCC(F)(F)F)cc1,-0.578%
21,CCN(CC)C(=O)c1nc[nH]c1C(=O)N(C)Cc1ccccc1,-5.16%
22,CCOC(=O)/C=c1\s/c(=C\c2ccc(C#N)cc2)c(=O)n1CC(=O)Nc1cccc(C)c1C,32.6% (active)

row,SMILES,inhibition
1,COC(=O)c1sccc1NC(=O)CC1C(=O)NCCN1C(=O)Nc1ccc(F)cc1F (stereo unspecified),-5.08%
2,O=C(COC(=O)c1cc(=O)[nH]c2ccccc12)Nc1nc(-c2cccc(Br)c2)cs1,42.5% (active)
3,CC(=O)Nc1ccc(S(=O)(=O)N2CCN(S(=O)(=O)c3cccs3)CC2)cc1,0.0869%
4,COc1ccc(/C=C(\C#N)C(=O)NCCCn2ccnc2)cc1,-0.938%
5,O=C(OCc1nnc(-c2ccccc2)o1)c1cc(=O)[nH]c2ccccc12,-0.542%
6,CCOc1ccccc1C1CC(c2ccc(Cl)cc2)Nc2nc(N)nn21 (stereo unspecified),9.48%
7,Cc1noc(C)c1S(=O)(=O)N(C)C[C@H]1Oc2ccc(NC(=O)C3CCCCC3)cc2C(=O)N([C@H](C)CO)C[C@@H]1C,-4.63%
8,CC1CN(C(=O)c2ccccc2NS(=O)(=O)c2cccc([N+](=O)[O-])c2)CC(C)O1 (stereo unspecified),4.4%
9,O=C(NCCc1cccc(F)c1)C1CC(O)CN1C(=O)Nc1ccccc1 (stereo unspecified),0.207%
10,CCNc1nc(N)nc(Oc2ccc(OCC)nn2)n1,-1.59%
11,CCCCc1cc(=O)oc2c(C)c(OCC(=O)N3CCC(C(N)=O)CC3)ccc12,-1.4%
12,O=C1NC[C@H](Cc2ccc(O)cc2)N(C[C@H]2CCCN2C[C@H](Cc2ccccc2)N2C[C@H](Cc3ccccc3)N(CCc3ccccc3)C(=O)C2=O)C1=O,24%
13,Cc1nn2c(c1-c1ccccc1)N=C(c1ccco1)CC2c1ccccc1 (stereo unspecified),35.5% (active)
14,O=C(COC(=O)/C=C/c1cccc(Cl)c1)NCCc1ccccc1,-11.9%
15,Cc1noc(C)c1NC(=O)Nc1cccc2c1O[C@H](CN(C)C(=O)Nc1ccccc1)[C@@H](C)CN([C@H](C)CO)C2=O,-4.23%
16,CCOc1ccc2[nH]c(=O)c(CN(Cc3nnnn3CCc3ccccc3)CC3CCCO3)cc2c1 (stereo unspecified),0.283%
17,CC(=O)C1=C(C)NC2=C(C(=O)CC(C)(C)C2)C1C (stereo unspecified),-0.177%
18,O=C(O)C1=NN(c2c(F)c(F)cc(F)c2F)C(=O)CC1,-2.16%
19,COc1ccc(-n2c(-c3ccc(Cl)cc3)n[nH]c2=S)c(OC)c1,5.69%
20,CCOc1ccc2nc(NCCNC(=O)C(C)(C)C)c(C)cc2c1,-13.1%
